Results taken from the supplement of paper PMC8728848.
Many of the other results were omitted from the sample, so the strongest signals are more common in it than they were.

Key:
Assay in all cases: glycan array binding signal (z-score within array); higher = stronger binding
Details in all cases: glycan notation: IUPAC condensed, linker removed
Glc(a1-2)Glc(a1-2)Glc = target: Glc(a1-2)Glc(a1-2)Glc
Summary of the method: (§1)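 Glycan array data were curated from 3228 arrays in the Consortium for Functional Glycomics database and kept only where the protein sequence was available. Glycan names were converted to IUPAC-condensed notation, and columns mapping to the same glycan were averaged. The binding signal is a within-array Z-score, averaged across arrays of the same protein sequence at different concentrations or buffers and across linkers. Negative Z-scores can be read as non-binding.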

[1] = target: Glc(a1-4)Glc(a1-4)Glc(a1-4)Glc(a1-4)Glc(a1-4)Glc(a1-4)Glc(a1-4)Glc(a1-4)Glc(a1-4)Glc
Summary of the method: as §1

[2] = target: Glc(b1-2)Glc(b1-2)Glc(b1-2)Glc(b1-2)Glc
Summary of the method: as §1

[3] = target: Glc(b1-2)Glc(b1-2)Glc(b1-2)Glc(b1-2)Glc(b1-2)Glc(b1-2)Glc(b1-2)Glc(b1-2)Glc
Summary of the method: as §1

[4] = target: Glc(b1-2)Glc(b1-2)Glc(b1-2)Glc(b1-2)Glc(b1-2)Glc(b1-2)Glc(b1-2)Glc(b1-2)Glc(b1-2)Glc(b1-2)Glc
Summary of the method: as §1

[5] = target: Glc(b1-3)[Glc(b1-6)]Glc(a1-3)Glc(b1-3)[Glc(b1-6)]Glc
Summary of the method: as §1

[6] = target: Glc(b1-4)Glc(b1-4)Glc(b1-3)Glc
Summary of the method: as §1

[7] = target: Glc(b1-4)Glc(b1-4)Glc(b1-4)Glc(b1-4)Glc
Summary of the method: as §1

[8] = target: Glc(b1-4)Glc(b1-4)Glc(b1-4)Glc(b1-4)Glc(b1-4)Glc(b1-4)Glc(b1-4)Glc(b1-4)Glc(b1-4)Glc
Summary of the method: as §1

[9] = target: Glc(b1-4)Glc(b1-4)Glc(b1-4)Glc(b1-4)Glc(b1-4)Glc(b1-4)Glc(b1-4)Glc(b1-4)Glc(b1-4)Glc(b1-4)Glc(b1-4)Glc(b1-4)Glc
Summary of the method: as §1

Glc(b1-6)Glc(b1-6)Glc = target: Glc(b1-6)Glc(b1-6)Glc
Summary of the method: as §1

[10] = target: Glc(b1-6)Glc(b1-6)Glc(b1-6)Glc(b1-6)Glc(b1-6)Glc(b1-6)Glc(b1-6)Glc(b1-6)Glc(b1-6)Glc
Summary of the method: as §1

[11] = target: Glc(a1-2)Glc(a1-2)Glc(a1-2)Glc(a1-2)Glc
Summary of the method: as §1

[12] = target: Glc(b1-2)Glc(b1-2)Glc(b1-2)Glc(b1-2)Glc(b1-2)Glc
Summary of the method: as §1

[13] = target: Glc(a1-2)Glc(a1-2)Glc(a1-2)Glc(a1-2)Glc(a1-2)Glc(a1-2)Glc(a1-2)Glc(a1-2)Glc
Summary of the method: as §1

[14] = target: Glc(a1-3)Glc(a1-3)Glc(a1-3)Glc(a1-3)Glc(a1-3)Glc(a1-3)Glc(a1-3)Glc(a1-3)Glc(a1-3)Glc(a1-3)Glc(a1-3)Glc
Summary of the method: as §1

[15] = target: Glc(a1-4)Glc(a1-4)Glc(a1-4)Glc
Summary of the method: as §1

[16] = target: Glc(a1-4)Glc(a1-4)Glc(a1-4)Glc(a1-4)Glc(a1-4)Glc
Summary of the method: as §1

[17] = target: Glc(a1-4)Glc(a1-4)Glc(a1-4)Glc(a1-4)Glc(a1-4)Glc(a1-4)Glc(a1-4)Glc
Summary of the method: as §1

[18] = target: Glc(a1-4)Glc(a1-4)Glc(a1-4)Glc(a1-4)Glc(a1-4)Glc(a1-4)Glc(a1-4)Glc(a1-4)Glc(a1-4)Glc(a1-4)Glc(a1-4)Glc
Summary of the method: as §1

[19] = target: Glc(b1-3)Glc(b1-3)Glc(b1-3)Glc(b1-3)Glc(b1-3)Glc
Summary of the method: as §1

[20] = target: Glc(b1-3)Glc(b1-3)Glc(b1-3)Glc(b1-3)Glc(b1-3)Glc(b1-3)Glc(b1-3)Glc
Summary of the method: as §1

Glc(b1-4)Glc(b1-4)Glc = target: Glc(b1-4)Glc(b1-4)Glc
Summary of the method: as §1

[21] = target: Glc(b1-4)Glc(b1-4)Glc(b1-4)Glc(b1-4)Glc(b1-4)Glc(b1-4)Glc(b1-4)Glc(b1-4)Glc
Summary of the method: as §1

B1: Unk16A (Cellvibrio mixtus), Q336L6 (protein)
chain: VAYNTTGASSSAASSSAPSSASSSSSSAAPVLLSQGRPVTASSNFQPAANAVDGNGGTRWESTHGVSPSWIMVDLGSSKNLSQVIIDWEAANAANYLVQASNNGMSWTTLKIITTGAFGDRTDTHSVAGNYRYVRIYATARSAGNQWGYSIWELKITGN
glycan array binding signal (z-score) (Glc(a1-2)Glc(a1-2)Glc): -0.668
glycan array binding signal (z-score) [1]: -0.662
glycan array binding signal (z-score) [2]: 2.23
glycan array binding signal (z-score) [3]: 3.49
glycan array binding signal (z-score) [4]: 2.77
glycan array binding signal (z-score) [5]: 4.32
glycan array binding signal (z-score) [6]: -0.192
glycan array binding signal (z-score) [7]: -0.479
glycan array binding signal (z-score) [8]: -0.167
glycan array binding signal (z-score) [9]: -0.398
glycan array binding signal (z-score) (Glc(b1-6)Glc(b1-6)Glc): -0.248
glycan array binding signal (z-score) [10]: 0.062

B2: DC-SIGN (Homo sapiens), Q9NNX6 (protein)
chain: QVSKVPSSISQEQSRQDAIYQNLTQLKAAVGELSEKSKLQEIYQELTQLKAAVGELPEKSKLQEIYQELTRLKAAVGELPEKSKLQEIYQELTWLKAAVGELPEKSKMQEIYQELTRLKAAVGELPEKSKQQEIYQELTRLKAAVGELPEKSKQQEIYQELTRLKAAVGELPEKSKQQEIYQELTQLKAAVERLCHPCPWEWTFFQGNCYFMSNSQRNWHDSITACKEVGAQLVVIKSAEEQNFLQLQSSRSNRFTWMGLSDLNQEGTWQWVDGSPLLPSFKQYWNRGEPNNVGEEDCAEFSGNGWNDDKCNLAKFWICKKSAASCSRDEEQFLSPAPATPNPPPA
glycan array binding signal (z-score) [11]: -0.838
glycan array binding signal (z-score) [12]: 2.48

B3: Pul13 (Thermotoga maritima), O33840 (protein)
chain: ETTIVVHYHRYDGKYDGWNLWIWPVEPVSQEGKAYQFTGEDDFGKVAVVKLPMDLTKVGIIVRLNEWQAKDVAKDRFIEIKDGKAEVWILQGVEEIFYEKP
glycan array binding signal (z-score) [13]: -0.351
glycan array binding signal (z-score) [14]: -0.3
glycan array binding signal (z-score) [15]: 2.43
glycan array binding signal (z-score) [16]: 3.61
glycan array binding signal (z-score) [17]: 4.12
glycan array binding signal (z-score) [18]: 3.44
glycan array binding signal (z-score) [19]: -0.351
glycan array binding signal (z-score) [20]: -0.351
glycan array binding signal (z-score) (Glc(b1-4)Glc(b1-4)Glc): -0.351
glycan array binding signal (z-score) [21]: -0.351
glycan array binding signal (z-score) [10]: -0.351
